Here are results for 31 molecules from PubChem BioAssay (NCATS).

Records with an inconclusive call do not appear. The source made the active and inactive calls. The call rests on the fitted dose curve; in most records, active means well fitted inhibition curve with a large enough effect; inconclusive means small, poorly fitted or top-dose-only effect; inactive means no such curve, though single readings can be large or run the other way.
Potency means the concentration at half of the fitted maximal effect.

The nature of the experiment: qHTS Screen of the MIPE 4.0 Collection Against Ewings Sarcoma (RDES) (AID 1259252). Further: nearly all actives have a fitted effect of over 35% in size. Conditions: RD-ES Ewing sarcoma viability, CellTiter-Glo, 48 h; series mostly up to 45.8 µM. The gist of the method:
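Viability screen: 48 h incubation at 37C, 95% humidity, 5% CO2 with serially titrated compound, followed by CellTiter-Glo readout.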
(qHTS replaces the single test concentration by a dilution series.)
Turning to `O=[N+]([O-])c1ccc(Nc2ccccc2-c2ccccc2)c2nonc12`, the Potency entry is “inactive”. The result for `C=C1c2cccc(O)c2C(O)=C2C(=O)[C@@]3(O)C(O)=C(C(N)=O)C(=O)[C@@H](N(C)C)[C@@H]3[C@@H](O)[C@H]12` reads 20.9 µM (active); that for `CC(=O)NCCC(=O)N[C@@H](CCC(N)=O)C(=O)N[C@@H](CO)C(=O)N[C@@H](CCC(N)=O)C(=O)N[C@@H](CCC(N)=O)C(=O)N[C@H](C(=O)N[C@@H](Cc1ccccc1)C(=O)N[C@]1(C)CCCCCCC=CCCC[C@@](C)(C(=O)N[C@@H](CCC(N)=O)C(=O)N[C@@H](CC(N)=O)C(N)=O)NC(=O)[C@H](CC(C)C)NC(=O)[C@H](CC(C)C)NC(=O)[C@@H](CCCNC(=N)N)NC(=O)[C@H](Cc2c[nH]c3ccccc23)NC(=O)[C@H](CC(C)C)NC(=O)[C@H](CC(N)=O)NC1=O)[C@H](C)O`, 18.7 µM (active). The same measure for `COc1ccc2cc1Oc1ccc(cc1)C[C@H]1c3cc(c(OC)cc3CCN1C)Oc1c(OC)c(OC)cc3c1[C@H](C2)N(C)CC3`: 20.9 µM (active); for `CCC(c1ccc(O)cc1)C(CC)c1ccc(O)cc1` (stereo unspecified): 0.743 µM (active); for `CCCCC[C@H](O)C=C[C@H]1[C@H](O)CC(=O)[C@H]1CCCCCCC(=O)O`: “inactive”. As to `O=c1[nH]c(=O)n([C@H]2C[C@@H](O)[C@@H](CO)O2)cc1I`, the Potency entry was “inactive”.

Consider `Cn1cc(-c2ccc3nnc(Sc4ccc5ncccc5c4)n3n2)cn1`, for which the Potency is 20.9 µM (active). For the molecule `Cc1ccc(NC(=O)Nc2cc(C(F)(F)F)ccc2F)cc1Nc1ccc2c(c1)NC(=O)C2=Cc1ccc[nH]1`, the Potency was 23.5 µM (active).

As to `CC(O)=C(C#N)C(=O)Nc1ccc(C(F)(F)F)cc1`, the Potency is 23.5 µM (active). Consider `CCC(=O)OCC(=O)[C@@]1(OC(=O)CC)[C@@H](C)C[C@@H]2[C@H]3CCC4=CC(=O)C=C[C@]4(C)[C@@]3(F)[C@@H](O)C[C@@]21C`, for which the Potency result is “inactive”. `CCOC(=O)[C@@H](N)CCC(=O)N[C@@H](CSCc1ccccc1)C(=O)N[C@@H](C(=O)OCC)c1ccccc1`: the Potency entry was “inactive”. The same measure for `COc1ccc(CCN(C)CCCOc2ccc(S(=O)(=O)c3[nH]c4ccccc4c3C(C)C)cc2)cc1OC`: “inactive”; for `CCOC(=O)N1c2ccc(C(F)(F)F)cc2[C@@H](N(Cc2cc(C(F)(F)F)cc(C(F)(F)F)c2)C(=O)OC)C[C@H]1CC`: 23.5 µM (active); for `O=C(CCCN1CCN(c2ccc(F)cc2)CC1)NC1c2ccccc2CSc2ccccc21` (stereo unspecified): 14.8 µM (active). The result for `C[C@@H](O)[C@H]1C(=O)N2C(C(=O)OCOC(=O)C(C)(C)C)=C(SC3CN(C4=NCCS4)C3)[C@H](C)[C@H]12` reads “inactive”; that for `Oc1cc(O)cc(C=Cc2ccc(O)c(O)c2)c1`, 20.9 µM (active); that for `C#CCN(C)CC1=Cc2ccccc2Oc2ccccc21`, “inactive”. The same measure for `COc1cc(F)c(C(C)C)cc1-c1ccc(C(F)(F)F)cc1CN1C(=O)O[C@H](c2cc(C(F)(F)F)cc(C(F)(F)F)c2)[C@@H]1C`: “inactive”; for `CCc1cccc(CC)c1NC(=O)N1Cc2[nH]nc(NC(=O)c3ccc(N4CCN(C)CC4)cc3)c2C1`: 5.9 µM (active); for `NC[C@H]1O[C@H](O[C@@H]2[C@@H](O)[C@@H](O[C@H]3O[C@H](CO)[C@@H](O)[C@H](N)[C@@H]3O)[C@H](N)C[C@@H]2N)[C@H](O)[C@@H](O)[C@H]1O`: “inactive”.

For `C=CC[N+]1([C@H]2C[C@H]3[C@@H]4CC[C@H]5C[C@H](O)[C@@H](N6CCOCC6)C[C@]5(C)[C@@H]4CC[C@]3(C)[C@H]2OC(C)=O)CCCC1`, the Potency result is “inactive”. For the molecule `COc1cc2nccc(Oc3ccc(NC(=O)Nc4cc(C)on4)c(Cl)c3)c2cc1OC`, the Potency was 2.35 µM (active). With `c1ccc(CNc2nc(N3CCOc4ccccc43)nc3c2CCCC3)cc1`, the Potency result was “inactive”.

With `Clc1ccc(C2(c3ccc(-c4cn[nH]c4)cc3)CCNCC2)cc1`, the Potency was 14.8 µM (active). With `CC=C1C2C=C(C)CC1(N)c1ccc(=O)[nH]c1C2` (stereo unspecified), the Potency result is “inactive”. The result for `O=C(Nc1ccccc1)Nc1ccc(-c2ccc(C(=O)[C@H]3CCC[C@H]3C(=O)O)cc2)cc1` reads 14.8 µM (active); that for `CC[C@H](C=C[C@@H](C)[C@H]1CC[C@H]2[C@@H]3CC=C4C[C@@H](O)CC[C@]4(C)[C@@H]3CC[C@]12C)C(C)C`, “inactive”. The same measure for `CC=C(C(=CC)c1ccc(O)cc1)c1ccc(O)cc1`: 20.9 µM (active); for `COc1ccc(-c2nc3ccc(C4=NNC(=O)CC4C)cc3[nH]2)cc1` (stereo unspecified): “inactive”; for `COc1ccc(-c2cc(=O)c3c(O)cc(O[C@@H]4O[C@H](CO[C@@H]5O[C@@H](C)[C@H](O)[C@@H](O)[C@@H]5O)[C@@H](O)[C@H](O)[C@@H]4O)cc3o2)cc1O`: 18.7 µM (active).
